Each structure is given as a SMILES string. Calls of active or inactive are those of the source. The call rests on the fitted dose curve; in most records, active means well fitted curve in the direction sought with a large enough effect; inconclusive means small, poorly fitted or top-dose-only effect, or another doubt; inactive means no such curve, though single readings can be large or run the other way.

Experimental findings from PubChem BioAssay (NCATS) are described below.

Chain of Methanococcus maripaludis chaperonin (MmCpn) (Q6LX38 1-543): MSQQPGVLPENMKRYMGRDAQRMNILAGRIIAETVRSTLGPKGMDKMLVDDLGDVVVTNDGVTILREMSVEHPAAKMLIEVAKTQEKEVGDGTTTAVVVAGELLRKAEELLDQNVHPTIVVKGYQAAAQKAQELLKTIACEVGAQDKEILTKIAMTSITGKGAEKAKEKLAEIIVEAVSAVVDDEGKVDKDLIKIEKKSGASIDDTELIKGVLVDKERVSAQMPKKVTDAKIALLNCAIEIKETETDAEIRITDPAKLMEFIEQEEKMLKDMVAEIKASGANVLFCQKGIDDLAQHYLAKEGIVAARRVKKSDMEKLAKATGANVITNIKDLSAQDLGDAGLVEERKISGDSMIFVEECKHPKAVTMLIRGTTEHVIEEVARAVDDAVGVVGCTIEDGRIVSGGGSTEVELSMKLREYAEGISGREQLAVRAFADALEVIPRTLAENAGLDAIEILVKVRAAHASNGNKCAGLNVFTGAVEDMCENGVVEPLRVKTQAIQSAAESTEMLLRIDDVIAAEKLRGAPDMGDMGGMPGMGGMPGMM

For the assay, the target named is Methanococcus maripaludis chaperonin (MmCpn) (UniProt Q6LX38). Briefly: High-Throughput Screening for Modulators of Cytosolic Chaperonin Activity: MmCpn Primary Screen (AID 488978). Conditions: Purified MmCpn ATPase activity, ADP HTRF detection, 10 min; series mostly up to 76.9 µM. The source says:
Chaperonins are key components of the cellular chaperone machinery. These large complexes consist of two stacked 7-9 membered rings, each containing a central cavity. Substrates are folded within the cavity in an ATP-dependent manner. TRiC is a complex of eight different, essential proteins. As each of the genes encoding the eight subunits is essential for cell viability and no protocol has been developed to overexpress this enzyme to high levels, several groups have turned to the archaeal homolog of TRiC from Methanococcus maripaludis (MmCpn) as a model system for the study of the type II chaperonin family.
MmCpn was kindly provided by the laboratory of Judith Frydman.
1. Dispense 1.5 ul enzyme of either TriC at 100 nM or MmCpn at 50 nM final concentration.
2. Transfer 23 nl of compound to plate, incubate 5 min at RT.
3. 1.5 ul ATP at 30 uM at final concentration dispensed into plate.
4. Incubate for 10 minutes at 37C (MmCPN), 30C (TriC).
5. 3 ul of the Cisbio ADP Transcreener HTRF detection reagent prepared according to protocol dispensed into plate.
6. Incubate for 5 minutes.
7. Read using EnVision plate reader at Excitation = 320nm and Emission = 590nm, 665nm
In the case of `Cn1c(=O)c2[nH]cnc2n(C)c1=O`, the compound was classed as inactive.
The same measure for `O=C(C1CCCCC1)N1CC(=O)N2CCc3ccccc3C2C1` (stereo not given): “inactive”; for `COc1ccccc1OCCNCC(O)COc1cccc2[nH]c3ccccc3c12` (stereo not given): “inactive”; for `CN1CCN2c3ccccc3Cc3ccccc3C2C1` (stereo not given): “inactive”.
The same measure for `COc1ccc(CCN(C)CCCC(C#N)(c2ccc(OC)c(OC)c2)C(C)C)cc1OC` (stereo not given): “inactive”; for `CC1COc2c(N3CCN(C)CC3)c(F)cc3c(=O)c(C(=O)O)cn1c23` (stereo not given): “inactive”; for `CN(C)CCCN1c2ccccc2CCc2ccc(Cl)cc21`: “inactive”.
As for `O=C(c1ccc(OCCN2CCCCC2)cc1)c1c(-c2ccc(O)cc2)sc2cc(O)ccc12`, the entry is “inactive”; as for `CC(C)NCC(O)c1ccc(O)c(O)c1` (stereo not given), “inactive”; as for `Cc1cn([C@H]2C[C@H](N=[N+]=[N-])[C@@H](CO)O2)c(=O)[nH]c1=O`, “inactive”.
With `Clc1ccccc1C(c1ccccc1)(c1ccccc1)n1ccnc1`, the result was inactive.
The same measure for `COc1cc2nc(N3CCN(C(=O)c4ccco4)CC3)nc(N)c2cc1OC`: “inactive”.
Take `CN(Cc1cnc2nc(N)nc(N)c2n1)c1ccc(C(=O)N[C@@H](CCC(=O)O)C(=O)O)cc1`: the result was inactive.
With `CN1CCN(C2=Nc3cc(Cl)ccc3Nc3ccccc32)CC1`, the compound was classed as inactive.
As to `CCCNCC(O)COc1ccccc1C(=O)CCc1ccccc1` (stereo not given), the compound was classed as inactive.
For `CCOC(=O)Nc1ccc(NCc2ccc(F)cc2)nc1N`, the compound was classed as inactive.
The same measure for `O=C1N(c2ccccc2)c2ccccc2C1(Cc1ccncc1)Cc1ccncc1`: “inactive”; for `COc1ccc2[nH]cc(CCNC(C)=O)c2c1`: “inactive”.
As for `CCCCc1oc2ccccc2c1C(=O)c1cc(I)c(OCCN(CC)CC)c(I)c1`, the entry is “inactive”; as for `CC#C[C@]1(O)CC[C@H]2[C@@H]3CCC4=CC(=O)CCC4=C3[C@@H](c3ccc(N(C)C)cc3)C[C@@]21C`, “inactive”; as for `Cn1c(=O)c2c(ncn2C)n(C)c1=O`, “inactive”.
The same measure for `CC(CCc1ccc(O)cc1)NCCc1ccc(O)c(O)c1` (stereo not given): “inactive”.
As for `CN(C)CCOC(c1ccccc1)c1ccccc1`, the result was inactive.
As for `CN1C2CCC1CC(OC(=O)C(CO)c1ccccc1)C2` (stereo not given), the entry is “inactive”.
With `O=C1Cc2cc(CCN3CCN(c4nsc5ccccc45)CC3)c(Cl)cc2N1`, the outcome was inactive.
For the compound `O=c1[nH]cc(F)c(=O)[nH]1`, the compound was classed as inactive.
The same measure for `Cc1cc(C(C)(C)C)cc(C)c1CC1=NCCN1`: “inactive”; for `NS(=O)(=O)c1cc2c(cc1Cl)NCNS2(=O)=O`: “inactive”.
The same measure for `Nc1nc2c(ncn2COC(CO)CO)c(=O)[nH]1`: “inactive”; for `COC(=O)Nc1nc2ccc(C(=O)c3cccs3)cc2[nH]1`: “inactive”; for `COc1ccccc1OCC(O)CN1CCN(CC(=O)Nc2c(C)cccc2C)CC1` (stereo not given): “inactive”.
The same measure for `CN1CCC(=C2c3ccccc3CC(=O)c3sccc32)CC1`: “inactive”; for `Nc1nnc(-c2cccc(Cl)c2Cl)c(N)n1`: “inactive”; for `Cc1cnc(C(=O)NCCc2ccc(S(=O)(=O)NC(=O)NC3CCCCC3)cc2)cn1`: “inactive”.
`O=c1c(O)c(-c2ccc(O)c(O)c2)oc2cc(O)cc(O)c12`: the compound was classed as inactive.
On to `NC(CO)C(=O)NNCc1ccc(O)c(O)c1O` (stereo not given), for which the compound was classed as inactive.
As for `Cc1cn([C@H]2C=C[C@@H](CO)O2)c(=O)[nH]c1=O`, the entry is “inactive”; as for `CC(C)Cc1ccc(C(C)C(=O)O)cc1` (stereo not given), “inactive”.
Turning to `CCOC(=O)c1ncn2c1CN(C)C(=O)c1cc(F)ccc1-2`, the result was inactive.
As for `CN1C(C(=O)Nc2ccccn2)=C(O)c2ccccc2S1(=O)=O`, the entry is “inactive”.
